According to PubChem BioAssay (Tox21):
Values without a mark were called inactive. Results filed as inconclusive are left out. Activity calls are given as the source filed them. Unless noted, calls follow the shape of the dose curve; as a rule, active = well fitted cell-killing curve with a large enough effect in the repeat runs; inconclusive = weak or mixed curves, or effect the other way; inactive = flat fitted curve, though single readings scatter.

Target: Thyrotropin-releasing hormone receptor (Homo sapiens) (UniProt P34981)
Sequence (P34981 whole entry, looked up): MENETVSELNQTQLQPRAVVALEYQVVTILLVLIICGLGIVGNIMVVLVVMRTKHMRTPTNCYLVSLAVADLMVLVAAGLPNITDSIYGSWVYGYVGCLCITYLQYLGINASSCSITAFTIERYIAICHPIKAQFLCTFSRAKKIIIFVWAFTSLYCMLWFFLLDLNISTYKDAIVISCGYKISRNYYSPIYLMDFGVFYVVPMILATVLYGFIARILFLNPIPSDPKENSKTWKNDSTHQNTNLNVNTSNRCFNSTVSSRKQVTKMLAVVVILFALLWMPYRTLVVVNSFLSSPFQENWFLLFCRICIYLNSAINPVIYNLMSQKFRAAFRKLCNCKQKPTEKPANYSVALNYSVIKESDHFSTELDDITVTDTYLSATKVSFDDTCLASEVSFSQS
Assay: qHTS assay to identify small molecule antagonists of the thyrotropin-releasing hormone receptor (TRHR) signaling pathway (AID 1346877; active = well fitted inhibition curve with a large enough effect in the repeat runs, not every such curve was filed as active)
Details: TRHR-HEK293, TRH-induced calcium fluorescence, antagonist mode; series mostly up to 51.3 µM; activity, negative = inhibition: at the top concentration
Procedure, shortened: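 Overnight-plated (18 h, 37 °C) HEK293 cells expressing TRHR were dye-loaded 2 h, treated with compound, then stimulated with TRH at 1 nM final. Fluorescence intensity was captured every second for 3 min.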
% is scaled to controls: 0 for no effect and ±100 for the full control effect.

SMILES | activity, negative = inhibition
O=NN(CCCl)C(=O)NCCCl | -2.08% [at 23.6 µM]
O=C(O)CCS | -3.19%
CSSc1ccoc1C | 0.798%
O=C1OC[C@H](Cc2cccc(O)c2)[C@H]1Cc1cccc(O)c1 | -0.529% [at 23.6 µM]
FC(F)(F)C(F)(F)C(F)(F)C(F)(F)CCI | 5.68% [at 23.6 µM]
CCCCCCCCCCCCCCCC(=O)OCC | -10.9%
Nc1ccc(N=Nc2ccc(N)cc2)cc1 | -8.02% [at 23.6 µM]
CC1C(C)(C)C2=C(C(=O)CCC2)C1(C)C (stereo unspecified) | 6.15%
CCCCCCOC(=O)CCCCC | -2.56%
O=c1[nH][nH]c(=O)c2cc([N+](=O)[O-])ccc12 | 3.98%
CCC(=O)OCc1ccc(OC)cc1 | 5.34%
Nc1ccc(S(=O)(=O)NCc2ccccc2)cc1 | 9.86% [at 23.6 µM]
CCC(Cl)CC(Cl)C(Cl)C(Cl)C(Cl)C(C)Cl (stereo unspecified) | 0.125% [at 10.5 µM]
CC(C)c1ccc(C#N)cc1 | 5.24%
CC1=CC[C@@]23C[C@@H]1C(C)(C)[C@@H]2CC[C@H]3C | 1.6%
Cc1cccc2sc(N)nc12 | 0.418%
CCCCCCCCCCCCCCN(C)C | 0.781% [at 10.5 µM]
O=C(O)c1cccc(C[C@@H]2COc3ccc(OCc4nc5cc(F)ccc5s4)cc3[C@@H]2O)c1 | 5.41%
O=C(O)CO | 3%
CCCCC[C@H](O)/C=C/[C@H]1[C@H](O)CC(=O)[C@@H]1C/C=C\CCCC(=O)O | 3.05% [at 23.6 µM]
CC(C)C(=O)OCCOc1ccccc1 | -3.63%
O=C1CC[C@@H](C(=O)O)N1 | 1.89% [at 23.6 µM]
CCCCOCCOC(=O)c1cccnc1 | -2.19% [at 23.6 µM]
COC(=O)CC(C(C)=O)C(=O)OC (stereo unspecified) | 0.555%
CC(C)(O)c1coc(S(=O)(=O)NC(=O)Nc2c3c(cc4c2CCC4)CCC3)c1 | 1.32%
COC(CC(C)CCCC(C)(C)O)OC (stereo unspecified) | 1.7%
C[C@H](CS)C(=O)N1CCC[C@H]1C(=O)O | 2.61% [at 23.6 µM]
CC(=O)Oc1cccc(O)c1 | -5.31% [at 23.6 µM]
Cc1cccc(C)c1NC(=O)c1cc(S(N)(=O)=O)c(Cl)cc1O | -3.45% [at 23.6 µM]

Target: Thyrotropin-releasing hormone receptor (Homo sapiens) (UniProt P34981)
Assay: qHTS assay to identify small molecule agonists of the thyrotropin-releasing hormone receptor (TRHR) signaling pathway (AID 1346891; calls by dose curve;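 also: HEK293 cells expressing TRHR with calcium dye readout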)
Details: TRHR-HEK293 calcium fluorescence, agonist mode; series mostly up to 57.6 µM; activation: at the top concentration
Procedure, shortened: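 Agonist-mode calcium mobilisation screen: TRHR-transfected HEK293 cells cultured overnight (18 h), dye-loaded for 2 h at 37 °C, exposed to compounds, and monitored by fluorescence for 3 min.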

SMILES | activation
O=NN(CCCl)C(=O)NCCCl | -0.185% [at 26.5 µM]
O=C(O)CCS | -0.123%
CSSc1ccoc1C | -0.147%
O=C1OC[C@H](Cc2cccc(O)c2)[C@H]1Cc1cccc(O)c1 | 0.553% [at 26.5 µM]
FC(F)(F)C(F)(F)C(F)(F)C(F)(F)CCI | 0.265% [at 26.5 µM]
CCCCCCCCCCCCCCCC(=O)OCC | 0.0088%
Nc1ccc(N=Nc2ccc(N)cc2)cc1 | -0.154% [at 26.5 µM]
CC1C(C)(C)C2=C(C(=O)CCC2)C1(C)C (stereo unspecified) | 0.623%
CCCCCCOC(=O)CCCCC | -0.177%
O=c1[nH][nH]c(=O)c2cc([N+](=O)[O-])ccc12 | -0.162%
CCC(=O)OCc1ccc(OC)cc1 | -0.167%
Nc1ccc(S(=O)(=O)NCc2ccccc2)cc1 | 0.122% [at 26.5 µM]
CCC(Cl)CC(Cl)C(Cl)C(Cl)C(Cl)C(C)Cl (stereo unspecified) | 0.352% [at 11.8 µM]
CC(C)c1ccc(C#N)cc1 | -1.53%
CC1=CC[C@@]23C[C@@H]1C(C)(C)[C@@H]2CC[C@H]3C | -0.499%
Cc1cccc2sc(N)nc12 | -0.014%
CCCCCCCCCCCCCCN(C)C | 1.06% [at 11.8 µM]
O=C(O)c1cccc(C[C@@H]2COc3ccc(OCc4nc5cc(F)ccc5s4)cc3[C@@H]2O)c1 | -0.157%
O=C(O)CO | -0.153%
CCCCC[C@H](O)/C=C/[C@H]1[C@H](O)CC(=O)[C@@H]1C/C=C\CCCC(=O)O | 8.8% [at 26.5 µM]
CC(C)C(=O)OCCOc1ccccc1 | -0.196%
O=C1CC[C@@H](C(=O)O)N1 | -0.996% [at 26.5 µM]
CCCCOCCOC(=O)c1cccnc1 | 0.171% [at 26.5 µM]
COC(=O)CC(C(C)=O)C(=O)OC (stereo unspecified) | -0.0856%
CC(C)(O)c1coc(S(=O)(=O)NC(=O)Nc2c3c(cc4c2CCC4)CCC3)c1 | 0.0151%
COC(CC(C)CCCC(C)(C)O)OC (stereo unspecified) | 0.253%
C[C@H](CS)C(=O)N1CCC[C@H]1C(=O)O | -1.13% [at 26.5 µM]
CC(=O)Oc1cccc(O)c1 | -0.0294% [at 26.5 µM]
Cc1cccc(C)c1NC(=O)c1cc(S(N)(=O)=O)c(Cl)cc1O | -0.0169% [at 26.5 µM]

Test system: not listed separately
Assay: Human pregnane X receptor (PXR) small molecule agonists, qHTS cell viability counter screen (AID 1346977); also: nearly all actives have a fitted effect of over 50% in size; also: potency is read from the fitted curve at half-maximal effect
Details: PXR-Luc HepG2 viability, CellTiter-Fluor, 24 h; series mostly up to 92.4 µM; activity change, negative = cytotoxicity: at the top concentration
Procedure, shortened: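 Measures live-cell protease fluorescence (CellTiter-Fluor) in PXR-Luc HepG2 cells treated 24hr with compounds at 37C. Cells had 5hr to attach before pin transfer of DMSO solutions.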

SMILES | activity change, negative = cytotoxicity | Potency
O=NN(CCCl)C(=O)NCCCl | 13.1% [at 42.5 µM] | –
O=C(O)CCS | 3.36% | –
CSSc1ccoc1C | 6.42% | –
O=C1OC[C@H](Cc2cccc(O)c2)[C@H]1Cc1cccc(O)c1 | 6.7% [at 42.5 µM] | –
Nc1ccn([C@H]2CS[C@@H](CO)O2)c(=O)n1 | 4.58% | –
FC(F)(F)C(F)(F)C(F)(F)C(F)(F)CCI | 1.51% [at 42.5 µM] | –
CCCCCCCCCCCCCCCC(=O)OCC | -1.65% | –
Nc1ccc(N=Nc2ccc(N)cc2)cc1 | – | 21.7 µM (active)
CC1C(C)(C)C2=C(C(=O)CCC2)C1(C)C (stereo unspecified) | 16.9% | –
CCCCCCOC(=O)CCCCC | 2.21% | –
O=c1[nH][nH]c(=O)c2cc([N+](=O)[O-])ccc12 | -11.4% | –
CCC(=O)OCc1ccc(OC)cc1 | 2.88% | –
CNC1CCCN(c2c(F)cc3c(=O)c(C(=O)O)cn(C4CC4)c3c2OC)C1 (stereo unspecified) | -1.82% [at 42.5 µM] | –
Nc1ccc(S(=O)(=O)NCc2ccccc2)cc1 | 0.178% [at 42.5 µM] | –
CC(=O)N[C@@H](Cc1ccc(O)cc1)C(=O)O | -0.712% [at 42.5 µM] | –
CC(C)(C)NCC(O)COc1cccc2c1C[C@H](O)[C@H](O)C2 (stereo partly specified) | 7.82% [at 42.5 µM] | –
CCC(Cl)CC(Cl)C(Cl)C(Cl)C(Cl)C(C)Cl (stereo unspecified) | -5.6% [at 19 µM] | –
CC(C)c1ccc(C#N)cc1 | 8.47% | –
CC1=CC[C@@]23C[C@@H]1C(C)(C)[C@@H]2CC[C@H]3C | -1.39% | –

SMILES | activity change, negative = cytotoxicity | Potency
Cc1cccc2sc(N)nc12 | -2.27% | –
CCN(CC)CC(=O)Nc1c(C)cccc1C(=O)OC | -1.08% [at 42.5 µM] | –
CN=C(N)NC(=O)Nc1c(C)cccc1C | 6.58% [at 42.5 µM] | –
CCCCCCCCCCCCCCN(C)C | 0.682% [at 19 µM] | –
C=CC(=O)NC(C)C | -1.22% | –
O=C(O)c1cccc(C[C@@H]2COc3ccc(OCc4nc5cc(F)ccc5s4)cc3[C@@H]2O)c1 | 9.03% | –
O=C(O)CO | 0.0312% | –
CCCCC[C@H](O)/C=C/[C@H]1[C@H](O)CC(=O)[C@@H]1C/C=C\CCCC(=O)O | -2.54% [at 42.5 µM] | –
Cc1ccc(N(CC2=NCCN2)c2cccc(O)c2)cc1 | -7.91% [at 42.5 µM] | –
CC(C)C(=O)OCCOc1ccccc1 | 4.92% | –
O=C1CC[C@@H](C(=O)O)N1 | 5.55% [at 42.5 µM] | –
CCCCOCCOC(=O)c1cccnc1 | 19.3% [at 42.5 µM] | –
COC(=O)CC(C(C)=O)C(=O)OC (stereo unspecified) | 4.88% | –
CC(C)(O)c1coc(S(=O)(=O)NC(=O)Nc2c3c(cc4c2CCC4)CCC3)c1 | 13.8% | –
COC(CC(C)CCCC(C)(C)O)OC (stereo unspecified) | 0.469% | –
C[C@H](CS)C(=O)N1CCC[C@H]1C(=O)O | -13.1% [at 42.5 µM] | –
CC(=O)Oc1cccc(O)c1 | 6.21% [at 42.5 µM] | –
CSCC[C@H](NC(=O)[C@H](Cc1c[nH]c2ccccc12)NC(=O)CCNC(=O)OC(C)(C)C)C(=O)N[C@@H](CC(=O)O)C(=O)N[C@@H](Cc1ccccc1)C(N)=O | 11.5% [at 42.5 µM] | –
Cc1cccc(C)c1NC(=O)c1cc(S(N)(=O)=O)c(Cl)cc1O | 12.9% [at 42.5 µM] | –
